Test results as given in PubChem BioAssay (NCATS).
Results filed as inconclusive are left out. Activity calls are given as the source filed them. Unless noted, calls come from the whole dose curve; as a rule, active = well fitted curve in either direction with a large enough effect (not every such curve was filed as active); inconclusive = small, poorly fitted or top-dose-only effect, or another doubt; inactive = flat fitted curve, though single readings scatter.

How the values were obtained:
[1] = target: Lysosomal acid glucosylceramidase (Homo sapiens) (UniProt P04062); assay: Glucocerebrosidase-p2 (AID 348; in the data active = potency below about 10 µM; note: potency is the fitted concentration of half-maximal effect); settings: purified GBA, blue fluorogenic substrate, 40 min
How it was run: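 Normal human glucocerebrosidase (0.2 nM) with blue fluorogenic substrate (80 uM final) in citrate/phosphate pH 5.9 with 10mM sodium taurocholate, 0.01% tween-20; 40 min RT, NaOH/glycine stop; fluorescence Ex 365/Em 440; AC50 from a titration from 0.6 nM upwards.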

[2] = AP1 Signaling Pathway (AID 357); settings: ME-180 AP-1-bla reporter, EGF-induced, beta-lactamase ratio, 5 h; at 7.69 µM (top of the series) unless noted;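 note: ME-180 reporter cells stimulated with EGF at its EC50 level; % is set by controls: 0 for no effect and ±100 for the full control effect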
How it was run: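 Cells are seeded overnight, exposed to compound titrations and an EC50 level of EGF for 5 hours at 37 °C, then loaded with CCF4 dye for 2.5 hours. Beta-lactamase activity under the AP-1 element is read as a blue/green ratio.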

[3] = target: Cytochrome P450 1A2 (Homo sapiens) (UniProt P05177); assay: p450-cyp1a2 (AID 410; calls by dose curve; note: potency is the fitted concentration of half-maximal effect;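 for activity change, negative = inhibition: -100% = full effect of reference inhibitor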); settings: recombinant CYP1A2, luciferin-ME demethylation, luminescence; series mostly up to 57 µM
How it was run: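 Read-out is luminescence from luciferin produced by CYP1A2 demethylation of Luciferin-ME (100uM, at Km). Detection reagent stopped the 60 min NADPH-dependent reaction; signals were normalized to 57 uM furafylline.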

[4] = Stat Signaling Pathway (AID 446); settings: ME-180 (cervical carcinoma) SIE beta-lactamase reporter, IL-6 stimulated, 5 h; at 7.69 µM (top of the series) unless noted;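 note: ME-180 cervical cancer cells given 40 pM IL-6 alongside compound; SIE-controlled beta-lactamase reporter measured as 460/530 nm FRET emission ratio; % is set by controls: 0 for no effect and ±100 for the full control effect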
How it was run: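 Emission at 460 and 530 nm (excitation 405 nm) reports SIE-controlled beta-lactamase in ME-180 cells. Cells received compound with 40 pM IL-6 for 5 hrs at 37 C; data scaled between 300 pM IL-6 and 125 nM JAK-inhibitor controls.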

[5] = target: Glucocorticoid receptor (Homo sapiens) (UniProt P04150); assay: GR-EFC Redistribution (AID 451; calls by dose curve; note: potency is the fitted concentration of half-maximal effect); settings: CHO-K1 GR-EFC translocation, beta-gal luminescence, 2 h
How it was run: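 CHO-K1 cells expressing nuclear EA and GR-ED fragments of b-gal; compounds titrated up to 46 uM final, 2 h at 37 C. GR nuclear translocation read as complemented b-gal luminescence after 1 h RT detection.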

[6] = target: Mitogen-activated protein kinase 10 (Mus musculus) (UniProt Q61831); assay: JNK3 AlphaScreen Assay (AID 530); settings: JNK3 lysate, c-Jun phosphorylation; series mostly up to 57.1 µM;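 note: kinase came from lysate of stimulated human HepG2 cells; signal reports phosphorylation of biotinylated GST-cJun 1-79 at Ser73 with 10 µM ATP; % is set by controls: 0 for no effect and ±100 for the full control effect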
How it was run: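 HepG2 lysate (IL-1b/TNFa pre-activated) + biotin-GST-cJun 1-79 + anti-pSer73 cJun; cpd titration, 15 min RT; ATP 10 uM start; Tris pH 7.6, MgCl2, DTT, vanadate; beads in EDTA buffer; AlphaScreen.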

[7] = target: 3',5'-cyclic-AMP phosphodiesterase 4B (Homo sapiens) (UniProt Q07343); assay: qHTS Assay for Inhibitors of PDE-IV (AID 607; active = well fitted activation curve with a large enough effect in the main read-out, with a control signal flat, not every such curve was filed as active; note: % of control where 0% means no effect); settings: HEK293 ACTOne CNG channel cells, membrane potential fluorescence; series mostly up to 22.9 µM
How it was run: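 The readout is membrane depolarisation from a cAMP-sensing CNG channel, detected with a potential dye at ex 535/em 590. Cells were HEK293-derived (endogenous PDE-IV) at 1000 cells/well, titrated up to 22.9 uM final.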

[8] = target: Cytochrome P450 3A4 (Homo sapiens) (UniProt P08684); assay: qHTS Assay for Activators of Cytochrome P450 3A4 (AID 885; active = well fitted curve in the direction sought with a large enough effect; an effect the other way counts as inactive or inconclusive; note: nearly all actives have a fitted effect of over 65% in size; note: potency is the fitted concentration of half-maximal effect); settings: recombinant CYP3A4, Luciferin-PPXE luminescence, 60 min; series mostly up to 57.1 µM
How it was run: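 Activators are scored by enhanced luminescence from CYP3A4 conversion of luciferin-PPXE (25uM, equal to KM) to luciferin, after 60 min at RT with an NADPH-regenerating system.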

[9] = qHTS Assay for Lipid Storage Modulators (AID 1519; calls by dose curve); settings: Drosophila S3 cells, BODIPY lipid droplet/cell ratio, laser cytometry, cells loaded with oleic acid; for activity change, negative = inhibition: at 57.5 µM (top of the series)
How it was run: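 Cells seeded at 5,000 per well were treated with compounds over a concentration series and loaded with oleic acid (400 uM, as added). Lipid droplet fluorescence (488 nm excitation, 500-530 nm channel) was read by laser-scanning cytometry and normalized to 20 uM Triacsin C.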

[10] = Primary qHTS for small molecule stabilizers of the endoplasmic reticulum resident proteome: Secreted ER Calcium Modulated Protein (SERCaMP) assay (AID 1508630; active = well fitted curve in the direction sought with a large enough effect; an effect the other way counts as inactive or inconclusive; note: % is set by controls: 0 for no effect and ±100 for the full control effect); settings: SH-SY5Y GLuc-SERCaMP (Gaussia luciferase released on ER calcium loss) secretion, thapsigargin, luminescence; series mostly up to 38.4 µM
How it was run: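 The SH-SY5Y reporter protocol was run at 3 concentrations up to 38.3 uM (primary) or 11 concentrations (follow-up): 16 h compound, 100 nM thapsigargin for 4 h, then extracellular luciferase luminescence.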

[11] = target: Cytochrome P450 3A4 (Homo sapiens) (UniProt P08684); assay: qHTS Assay for Inhibitors and Substrates of Cytochrome P450 3A4 (AID 884; active = well fitted curve in the direction sought with a large enough effect; an effect the other way counts as inactive or inconclusive; note: % is set by controls: 0 for no effect and ±100 for the full control effect; nearly all actives have a fitted effect of over 50% in size); settings: recombinant CYP3A4, Luciferin-PPXE luminescence; series mostly up to 57.1 µM
How it was run: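 Luminescent readout of luciferin produced by CYP3A4 (20 nM) dealkylation of Luciferin-PPXE, 25 uM (its KM). NADPH-driven reaction ran 60 min at RT after 10 min compound preincubation; data scaled to 57 uM ketoconazole as 100% inhibition.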

[12] = target: Cytochrome P450 2D6 (Homo sapiens) (UniProt P10635); assay: qHTS Assay for Inhibitors and Substrates of Cytochrome P450 2D6 (AID 891; active = well fitted curve in the direction sought with a large enough effect; an effect the other way counts as inactive or inconclusive; note: potency is the fitted concentration of half-maximal effect; nearly all actives have a fitted effect of over 60% in size); settings: recombinant CYP2D6, luciferin-ME EGE luminescence; series mostly up to 57.1 µM
How it was run: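 Luminescent read-out of luciferin formed by 5 nM human CYP2D6 demethylating 30 uM Luciferin-ME EGE (Km level) over 60 min at room temperature after NADPH regeneration addition. Data normalized to full inhibition by 1.43 uM quinidine.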

[13] = target: Cytochrome P450 2C9 (Homo sapiens) (UniProt P11712); assay: qHTS Assay for Inhibitors and Substrates of Cytochrome P450 2C9 (AID 883; active = well fitted curve in the direction sought with a large enough effect; an effect the other way counts as inactive or inconclusive; note: nearly all actives have a fitted effect of over 60% in size; note: potency is the fitted concentration of half-maximal effect); settings: recombinant CYP2C9, luciferin-H luminescence, 60 min; series mostly up to 57.1 µM
How it was run: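 10nM CYP2C9 + 100uM Luciferin-H (=KM), 25mM KPO4; cpd 10 min 37C; NADPH regen, 60 min 37C; stop/detect with P450 Glo-Buffer 20 min; luminescence. Norm. to 57uM sulphaphenazole as full inhibition.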

[14] = target: Cytochrome P450 2C19 (Homo sapiens) (UniProt P33261); assay: qHTS Assay for Inhibitors and Substrates of Cytochrome P450 2C19 (AID 899; active = well fitted curve in the direction sought with a large enough effect; an effect the other way counts as inactive or inconclusive; note: % is set by controls: 0 for no effect and ±100 for the full control effect; nearly all actives have a fitted effect of over 60% in size); settings: recombinant CYP2C19, luciferin-H EGE luminescence; series mostly up to 57.1 µM
How it was run: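 Luminescent read-out of luciferin formed from Luciferin-H EGE (10uM, equal to KM). Enzyme 5nM in 50mM KPO4; compound added, 10 min at 37C, then NADPH regenerating system for 60 min at 37C. Full inhibition defined by 57uM ketoconazole.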

[15] = measured here: cell count channel max response
[16] = measured here: lipid channel max response

Cytochrome P450 3A4 (Homo sapiens), sequence (P08684 whole entry, looked up): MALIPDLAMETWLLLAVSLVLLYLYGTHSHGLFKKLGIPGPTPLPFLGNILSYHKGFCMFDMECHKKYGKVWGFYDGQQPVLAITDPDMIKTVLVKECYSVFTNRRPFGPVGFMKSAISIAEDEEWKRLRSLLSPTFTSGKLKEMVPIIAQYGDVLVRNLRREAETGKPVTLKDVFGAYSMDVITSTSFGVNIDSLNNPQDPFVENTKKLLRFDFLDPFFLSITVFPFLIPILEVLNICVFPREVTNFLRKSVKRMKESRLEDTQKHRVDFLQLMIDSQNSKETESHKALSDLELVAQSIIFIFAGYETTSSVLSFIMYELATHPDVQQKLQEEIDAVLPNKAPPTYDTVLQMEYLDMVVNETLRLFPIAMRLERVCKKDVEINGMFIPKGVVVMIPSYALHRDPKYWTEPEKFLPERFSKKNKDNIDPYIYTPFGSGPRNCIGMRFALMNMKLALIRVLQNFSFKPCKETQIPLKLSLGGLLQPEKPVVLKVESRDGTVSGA
Cytochrome P450 1A2 (Homo sapiens), sequence (P05177 whole entry, looked up): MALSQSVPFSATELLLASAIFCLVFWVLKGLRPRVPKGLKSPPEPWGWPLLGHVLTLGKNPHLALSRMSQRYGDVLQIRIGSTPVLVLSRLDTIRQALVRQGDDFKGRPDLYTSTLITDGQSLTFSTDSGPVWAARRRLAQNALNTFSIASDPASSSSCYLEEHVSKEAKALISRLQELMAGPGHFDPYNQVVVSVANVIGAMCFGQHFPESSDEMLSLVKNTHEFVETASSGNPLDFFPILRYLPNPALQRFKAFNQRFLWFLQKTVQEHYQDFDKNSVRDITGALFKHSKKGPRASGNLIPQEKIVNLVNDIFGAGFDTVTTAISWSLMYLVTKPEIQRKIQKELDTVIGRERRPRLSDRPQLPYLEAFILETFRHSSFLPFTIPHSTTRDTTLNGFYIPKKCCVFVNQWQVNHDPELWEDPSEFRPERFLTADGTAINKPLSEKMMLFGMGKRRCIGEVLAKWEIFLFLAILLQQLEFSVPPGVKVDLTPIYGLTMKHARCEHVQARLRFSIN
3',5'-cyclic-AMP phosphodiesterase 4B (Homo sapiens), sequence (Q07343 whole entry, looked up): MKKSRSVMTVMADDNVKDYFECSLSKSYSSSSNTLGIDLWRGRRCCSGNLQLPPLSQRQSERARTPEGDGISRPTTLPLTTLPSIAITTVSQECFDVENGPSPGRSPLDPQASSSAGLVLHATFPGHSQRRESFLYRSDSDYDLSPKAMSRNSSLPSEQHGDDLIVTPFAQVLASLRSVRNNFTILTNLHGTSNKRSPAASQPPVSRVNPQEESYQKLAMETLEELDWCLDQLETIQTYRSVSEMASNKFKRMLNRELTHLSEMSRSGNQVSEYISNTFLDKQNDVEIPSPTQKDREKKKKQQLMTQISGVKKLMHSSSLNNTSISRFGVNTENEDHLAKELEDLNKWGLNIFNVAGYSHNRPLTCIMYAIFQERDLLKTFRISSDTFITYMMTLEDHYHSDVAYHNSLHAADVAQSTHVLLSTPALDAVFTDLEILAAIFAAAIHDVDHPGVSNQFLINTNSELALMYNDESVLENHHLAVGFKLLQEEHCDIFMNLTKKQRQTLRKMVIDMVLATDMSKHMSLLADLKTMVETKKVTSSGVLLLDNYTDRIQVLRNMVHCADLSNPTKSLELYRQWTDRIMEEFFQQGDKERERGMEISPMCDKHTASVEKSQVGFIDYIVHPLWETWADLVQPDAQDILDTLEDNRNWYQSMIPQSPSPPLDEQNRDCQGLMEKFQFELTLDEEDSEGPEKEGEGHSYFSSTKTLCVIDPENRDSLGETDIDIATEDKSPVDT
Glucocorticoid receptor (Homo sapiens), sequence (P04150 whole entry, looked up, the tested form may be a part): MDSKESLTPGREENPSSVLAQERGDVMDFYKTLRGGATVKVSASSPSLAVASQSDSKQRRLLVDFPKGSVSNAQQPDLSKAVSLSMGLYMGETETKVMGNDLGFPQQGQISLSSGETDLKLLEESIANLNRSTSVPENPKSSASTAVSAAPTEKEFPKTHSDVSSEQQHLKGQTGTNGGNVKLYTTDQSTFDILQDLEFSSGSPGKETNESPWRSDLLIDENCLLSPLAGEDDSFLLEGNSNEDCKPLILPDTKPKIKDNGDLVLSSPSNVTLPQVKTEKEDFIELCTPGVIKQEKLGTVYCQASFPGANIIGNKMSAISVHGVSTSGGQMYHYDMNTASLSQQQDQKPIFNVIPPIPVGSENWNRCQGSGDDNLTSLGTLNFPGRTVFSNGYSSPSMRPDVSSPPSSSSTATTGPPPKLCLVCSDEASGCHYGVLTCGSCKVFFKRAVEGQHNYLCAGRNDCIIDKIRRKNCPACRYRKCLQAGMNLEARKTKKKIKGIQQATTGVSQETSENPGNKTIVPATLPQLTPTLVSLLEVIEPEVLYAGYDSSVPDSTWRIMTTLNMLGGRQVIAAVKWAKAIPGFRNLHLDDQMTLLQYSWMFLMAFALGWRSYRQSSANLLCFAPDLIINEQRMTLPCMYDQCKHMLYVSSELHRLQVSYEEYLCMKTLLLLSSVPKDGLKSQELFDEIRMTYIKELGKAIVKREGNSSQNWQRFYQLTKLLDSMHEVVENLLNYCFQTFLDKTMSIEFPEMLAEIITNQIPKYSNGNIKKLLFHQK
Lysosomal acid glucosylceramidase (Homo sapiens), sequence (P04062 whole entry, looked up): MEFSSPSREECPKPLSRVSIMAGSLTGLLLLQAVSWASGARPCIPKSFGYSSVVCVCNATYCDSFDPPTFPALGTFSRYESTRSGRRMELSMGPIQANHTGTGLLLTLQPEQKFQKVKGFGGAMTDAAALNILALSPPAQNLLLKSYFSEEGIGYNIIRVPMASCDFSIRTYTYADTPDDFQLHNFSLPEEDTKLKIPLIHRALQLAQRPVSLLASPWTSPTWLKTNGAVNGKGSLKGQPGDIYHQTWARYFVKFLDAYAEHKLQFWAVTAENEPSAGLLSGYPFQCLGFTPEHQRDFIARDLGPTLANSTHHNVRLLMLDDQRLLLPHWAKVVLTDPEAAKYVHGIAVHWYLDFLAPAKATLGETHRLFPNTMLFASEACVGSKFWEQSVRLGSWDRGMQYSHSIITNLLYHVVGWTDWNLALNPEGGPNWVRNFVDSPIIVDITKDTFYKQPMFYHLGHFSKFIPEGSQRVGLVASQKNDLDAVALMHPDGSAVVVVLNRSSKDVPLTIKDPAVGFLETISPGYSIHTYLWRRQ
Cytochrome P450 2D6 (Homo sapiens), sequence (P10635 whole entry, looked up): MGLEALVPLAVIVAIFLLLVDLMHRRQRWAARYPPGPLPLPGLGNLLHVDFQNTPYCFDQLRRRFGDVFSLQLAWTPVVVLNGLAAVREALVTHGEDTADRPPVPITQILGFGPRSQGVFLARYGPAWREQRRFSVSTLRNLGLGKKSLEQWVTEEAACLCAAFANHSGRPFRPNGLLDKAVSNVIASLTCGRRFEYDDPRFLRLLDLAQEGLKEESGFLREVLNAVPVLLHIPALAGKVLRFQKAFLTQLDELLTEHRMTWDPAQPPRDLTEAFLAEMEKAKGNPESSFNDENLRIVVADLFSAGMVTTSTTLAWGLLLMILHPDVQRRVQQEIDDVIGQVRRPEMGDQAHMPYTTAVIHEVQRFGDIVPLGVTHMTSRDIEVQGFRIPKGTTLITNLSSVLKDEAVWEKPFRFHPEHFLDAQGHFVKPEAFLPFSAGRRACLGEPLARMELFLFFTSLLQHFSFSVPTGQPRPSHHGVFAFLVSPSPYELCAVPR
Cytochrome P450 2C9 (Homo sapiens), sequence (P11712 whole entry, looked up): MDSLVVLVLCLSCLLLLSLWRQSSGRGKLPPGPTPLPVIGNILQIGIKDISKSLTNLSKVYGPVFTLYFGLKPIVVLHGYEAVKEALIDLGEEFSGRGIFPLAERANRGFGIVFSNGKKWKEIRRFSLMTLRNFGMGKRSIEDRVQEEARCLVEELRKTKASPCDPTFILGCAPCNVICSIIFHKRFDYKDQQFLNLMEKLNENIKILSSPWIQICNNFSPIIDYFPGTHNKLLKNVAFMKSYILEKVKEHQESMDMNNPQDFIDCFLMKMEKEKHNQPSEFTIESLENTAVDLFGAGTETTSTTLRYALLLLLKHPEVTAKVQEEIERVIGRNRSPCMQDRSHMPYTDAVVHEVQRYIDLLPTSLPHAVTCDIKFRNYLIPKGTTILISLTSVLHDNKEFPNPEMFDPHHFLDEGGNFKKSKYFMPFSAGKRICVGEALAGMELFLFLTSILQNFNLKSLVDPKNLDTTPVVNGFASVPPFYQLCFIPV
Cytochrome P450 2C19 (Homo sapiens), sequence (P33261 whole entry, looked up): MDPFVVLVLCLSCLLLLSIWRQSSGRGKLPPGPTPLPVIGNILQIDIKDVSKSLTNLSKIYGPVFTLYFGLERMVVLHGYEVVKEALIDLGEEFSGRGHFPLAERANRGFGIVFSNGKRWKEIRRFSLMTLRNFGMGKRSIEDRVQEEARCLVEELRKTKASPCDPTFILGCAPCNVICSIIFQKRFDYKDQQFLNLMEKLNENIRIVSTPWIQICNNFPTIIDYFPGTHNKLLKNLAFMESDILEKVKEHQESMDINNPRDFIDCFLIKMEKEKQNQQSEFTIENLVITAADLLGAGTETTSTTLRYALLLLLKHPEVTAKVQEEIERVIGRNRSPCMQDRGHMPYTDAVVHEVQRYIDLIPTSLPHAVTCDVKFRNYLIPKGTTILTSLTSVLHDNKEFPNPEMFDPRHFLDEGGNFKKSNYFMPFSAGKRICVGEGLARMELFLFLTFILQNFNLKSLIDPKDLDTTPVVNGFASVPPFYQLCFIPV

Compound	Potency [1]	activity change, negative = inhibition [2]	Potency [3]	activity, negative = inhibition [4]	Potency [5]	Potency [6]	Potency [7]	Potency [8]	activity change, negative = inhibition [9]	max response [9, 15] [%]	max response [9, 16] [%]	outcome [10]	Potency [11]	Potency [12]	Potency [13]	Potency [14]
CC(C)CN1CCCC2(CCN(C(=O)c3cccn3C)CC2)C1	> 11.4 µM (inactive)	-3.67% (inactive)	inactive	12.4% (inactive)	> 46 µM (inactive)	inactive	inactive	inactive	6.1% (inactive)	16.8	26.5	inactive	–	–	–	–
Cc1noc(C)c1C(=O)N1CCC2(CCCN(c3ccncc3)C2)CC1	> 11.4 µM (inactive)	6.75% (inactive)	inactive	8.27% (inactive)	> 46 µM (inactive)	inactive	inactive	inactive	5.44% (inactive)	15.3	23.4	inactive	–	–	–	–
O=C(c1ccco1)N1CCC2(CCN(Cc3ccccc3)CC2)CC1	> 11.4 µM (inactive)	-4.92% (inactive)	inactive	-6.84% (inactive)	> 46 µM (inactive)	inactive	inactive	20 µM (active)	-0.6% (inactive)	-0.833	1.54	inactive	inactive	3.98 µM (active)	–	–
N#Cc1ccc(CN2CCCC3(CCN(C(=O)c4ccncc4)CC3)C2)cc1	> 11.4 µM (inactive)	-16.7% (inactive)	inactive	1.22% (inactive)	> 46 µM (inactive)	inactive	inactive	inactive	2.04% (inactive)	4.42	7.34	inactive	–	–	inactive	inactive
c1ccc(-c2cccc(N3CCC4(CCNCC4)CC3)c2)cc1	> 11.4 µM (inactive)	-2.96% (inactive)	15.8 µM (active)	-2.71% (inactive)	> 46 µM (inactive)	inactive	inactive	inactive	2.27% (inactive)	-17	-12.4	inactive	–	–	–	–
O=C(Nc1ccccc1)N1CCCC2(CCN(S(=O)(=O)c3ccccc3)CC2)C1	> 11.4 µM (inactive)	-18.5% (inactive)	15.8 µM (active)	-7.13% (inactive)	> 46 µM (inactive)	inactive	inactive	inactive	0.932% (inactive)	19.2	22	inactive	–	–	–	–
O=C(c1ccncc1)N1CCC2(CCCN(C(c3ccccc3)c3ccccc3)C2)CC1	> 11.4 µM (inactive)	22.9% (inactive)	0.2 µM (active)	11.1% (inactive)	> 46 µM (inactive)	inactive	inactive	inactive	2.92% (inactive)	12.6	17.9	inactive	–	0.0398 µM (active)	5.01 µM (active)	–
